Bioassay records as filed in PubChem BioAssay.
This is a sample that favours compounds with a hit; in the whole collection about 17% have one here.
TDP1 cell noCPT: qHTS for Inhibitors of human tyrosyl-DNA phosphodiesterase 1 (TDP1): qHTS in cells in absence of CPT | Potency, µM (doses to about 46.2 µM), hits mostly inhibitors | 420,000 tested, 15% active | AID 686978, 2013 | DT40 Tdp1-/- hTDP1 cells, no CPT, ATP luminescence, 48 h; also: nearly all actives have a fitted effect of over 55% in size
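DT40 Tdp1-/-;hTDP1 cells, no CPT (DMSO vehicle only), 400 cells/well; compounds pin-transferred; ≥48 hr, 37 °C; CellTiter-Glo 30 min RT dark, luminescence read.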
HepG2 tox: kills HepG2 cells in TGF-b inhibitor counter-screen; AID 588856; 410,000 tested, 0.76% active; Potency, µM (series often up to 46.1 µM), actives largely listed as cytotoxic; HepG2 CAGA-GFP viability, ATP luminescence, 18 h
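CellTiter-Glo luminescence gave cytotoxicity after 18 hours at 37 degrees C. The cells were HepG2 CAGA-GFP in 1% FBS DMEM, stimulated with 500 pg/mL TGF-beta after compound addition. %Activity was normalised to no-cell wells (complete cell-killing) and DMSO (no toxicity), and curves were fitted and classified.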
TDP1 cell CPT: growth inhibition of DT40 Tdp1-/-;hTDP1 cells with camptothecin (screen for TDP1 inhibitors). 420,000 tested, 12% active. Potency, µM (highest dose often 46.2 µM), most hits filed as inhibitors. chicken DT40 Tdp1-/-;hTDP1 cells + 20 nM CPT, ATP luminescence, 48 h; also: nearly all actives have a fitted effect of over 55% in size
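Chicken DT40 Tdp1-/- cells complemented with human TDP1, 400 cells/well, exposed to compounds plus 20 nM camptothecin for at least 48 h at 37 C; viability read as ATP content by CellTiter-Glo luminescence.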
TGFb inhibitor: inhibitors of TGF-b signaling. HepG2 CAGA-GFP TGF-b/SMAD3 reporter, GFP fluorescence, 18 h; TGF-beta stimulated, 500 pg/mL final. AID 588855. 410,000 tested, 1.2% active. Potency, µM (titrated, usually from 46.1 µM), most hits filed as inhibitors; also: nearly all actives have a fitted effect of over 65% in size
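Inhibition of TGF-beta-driven CAGA-GFP reporter expression in HEPG2 cells is measured by cellular GFP fluorescence after 18 h stimulation with 500 pg/mL recombinant TGF-beta in 1% FBS medium at 37 degrees C.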
ATXN2 expr inh: reduces ATXN2 reporter expression in HEK-293 cells; 360,000 tested, 0.72% active; HEK-293 ATXN2-luciferase reporter, luminescence, 24 h; Potency, µM (titrated, usually from 57 µM), usual class: inhibitors; also: nearly all actives have a fitted effect of over 55% in size
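ATXN2-luciferase reporter cells (luciferase flanked by upstream and downstream ATXN2 gene portions) were treated 24 h at 37 °C with compounds at up to 57 uM. SteadyGlo luminescence gave expression; GF-AFC fluorescence gave viability.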
ATXN viability: cell viability loss in ATXN counter-screen; S2 cells (HEK-293 line with an ATXN2-luciferase reporter) viability, CellTiter-Fluor protease fluorescence, 24 h; Potency, µM (titrated, usually from 56.7 µM), most hits filed as cytotoxic; 400,000 tested, 0.49% active; AID 651635; also: nearly all actives have a fitted effect of over 40% in size
Each line names hits and unclear results; the compound was inactive in the other large screens. Calls follow the shape of the dose curve; as a rule, active = well fitted curve in the direction sought with a large enough effect; inconclusive = small, poorly fitted or top-dose-only effect, or another doubt; inactive = no such curve, though single readings can be large; an effect the other way counts as inactive or inconclusive.

COc1ccc(-c2nc(CSc3nncn4c3cc3sccc34)c(C)o2)cc1OC	TDP1 cell noCPT 2.6µM, TDP1 cell CPT 1.8µM (no result: ATXN2 expr inh, ATXN viability)
CC1CCCN(c2c([N+](=O)[O-])c(=O)oc3ccccc23)C1 (centres undefined)	TDP1 cell noCPT inconclusive, TDP1 cell CPT 16µM
O=C(Cn1cnc2ccccc21)N1CCN(S(=O)(=O)c2ccccc2)CC1	TDP1 cell noCPT inconclusive (no result: ATXN viability)
CCC(=O)NC(c1ccc(C)cc1)c1cc(Cl)c2cccnc2c1O (centres undefined)	TGFb inhibitor inconclusive, ATXN2 expr inh inconclusive, ATXN viability inconclusive (no result: TDP1 cell noCPT, TDP1 cell CPT)
COc1ccc(-c2csc3ncnc(N4CCN(c5cccc(C)c5C)CC4)c23)cc1	TDP1 cell noCPT inconclusive, TDP1 cell CPT 15µM
CC1(C(=O)NCc2cccc3ccccc23)CCN1Cc1ccccc1OC(F)F (centres undefined)	TDP1 cell noCPT 15µM, TDP1 cell CPT 21µM, TGFb inhibitor inconclusive, ATXN2 expr inh inconclusive
CCCn1c2ccccc2c2cnn(CC(=O)NCCCOC)c(=O)c21	none
Cc1noc(-c2ccc(NC(C)c3ccccc3)c([N+](=O)[O-])c2)n1 (centres undefined)	TDP1 cell noCPT 23µM, TDP1 cell CPT 16µM
COc1cc(-c2nc(C)cnc2C)cc2c1OCCN(C(=O)Cn1nc(-c3ccccc3)c3ccccc3c1=O)C2	none (no result: HepG2 tox, TGFb inhibitor, ATXN2 expr inh)
COc1ccccc1-n1cnnc1SCc1csc(-c2ccccc2)n1	TDP1 cell noCPT inconclusive, TDP1 cell CPT inconclusive
CCOc1ccc(CCNS(=O)(=O)c2c(C)n[nH]c2C)cc1OCC	TDP1 cell CPT 21µM
COc1nc(Nc2ccc(OC)c(Cl)c2)nc(OC)n1	TDP1 cell noCPT inconclusive
Cc1ccccc1CN1CCCOCCS1(=O)=O	TDP1 cell noCPT inconclusive
COc1ccc(N=Nc2ccc(N)nc2N)cc1	none
O=C(CSc1nccn1Cc1ccc(F)cc1)NC1CCCCC1	TDP1 cell noCPT inconclusive (no result: ATXN2 expr inh)
Cc1cc2cc(CN(Cc3cccs3)C(c3nnnn3C(C)(C)C)C(C)C)c3nnnn3c2cc1C (centres undefined)	TDP1 cell noCPT 9.2µM, TDP1 cell CPT 15µM
CCOc1ccc(C(=O)Nc2ccccc2CC)cc1[N+](=O)[O-]	none
CCOc1ccc(CCNC(=O)Cn2c(=O)c3cccn3c3cccnc32)cc1	TDP1 cell CPT inconclusive
CCOC(=O)c1c(NC(=O)C(C)S(=O)(=O)c2cn(CC)c3ccccc23)sc2c1CCCC2 (centres undefined)	TDP1 cell noCPT 6.5µM, TDP1 cell CPT inconclusive, ATXN viability inconclusive
COc1ccc(N2CCN(c3ncnc4scc(-c5ccc(C)cc5)c34)CC2)cc1	TDP1 cell noCPT inconclusive, TDP1 cell CPT inconclusive, ATXN2 expr inh inconclusive
COc1ccc(N2CCN(CC(O)COC(c3ccc(F)cc3)c3ccc(F)cc3)CC2)cc1 (centres undefined)	TDP1 cell noCPT 29µM, TDP1 cell CPT 18µM, TGFb inhibitor inconclusive, ATXN viability inconclusive (no result: ATXN2 expr inh)
CC1=C(C)CC(C(=O)Nc2nc(-c3ccc(C)cc3C)c(C)s2)C(C(=O)O)C1 (centres undefined)	none
CC1([N+](=O)[O-])COC(c2cccc3ccccc23)OC1 (centres undefined)	none
CCC(=O)NC(c1ccc(OC)c(OC)c1)c1cc(Cl)c2cccnc2c1O (centres undefined)	TDP1 cell noCPT 4.6µM, TDP1 cell CPT 4.1µM, TGFb inhibitor inconclusive, ATXN2 expr inh inconclusive (no result: ATXN viability)
CCOC(=S)SCC(=O)Nc1nc(-c2ccc(Br)cc2)cs1	TDP1 cell noCPT 4.6µM, TDP1 cell CPT 4.6µM, TGFb inhibitor inconclusive, ATXN2 expr inh inconclusive, ATXN viability inconclusive
Cc1cccn2c(CNCCc3ccccn3)c(C(=O)N3CCOCC3)nc12	none
Cc1cc(NC(=O)c2cccnc2Cl)ccc1NC(=O)c1cc2ccccc2o1	TDP1 cell noCPT 10µM, TDP1 cell CPT 9.2µM
Cc1c(OC(C)C(=O)NCC(O)c2ccccc2)ccc2c3c(c(=O)oc12)CCCC3 (centres undefined)	TDP1 cell noCPT inconclusive, HepG2 tox 0.112µM, TDP1 cell CPT 23.1µM
